Results filed as inconclusive are left out. Values without a mark were called inactive. The call rests on the fitted dose curve; in most records, active means well fitted inhibition curve with a large enough effect; inconclusive means small, poorly fitted or top-dose-only effect; inactive means flat fitted curve, though single readings scatter. Where a SMILES comes first, the peptide text is derived from it. Bridges are numbered along the chain shown (N, C = ends). [ ]: non-standard residue; d: D form. hArg = N=C(N)NCCCC[C@H](N)C(=O)O; Mpa = O=C(O)CCS
Test system: CP247
Assay: qHTS profiling for inhibitors of Plasmodium falciparum proliferation (AID 504749);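 further: 0% = DMSO vehicle and full inhibition = artemisinin control; nearly all actives have a fitted effect of over 60% in size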
Details: P. falciparum in erythrocytes, SYBR Green DNA, 72 h; series mostly up to 28.7 µM; activity, negative = inhibition: at the top concentration
How it was run: (§1)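 SYBR Green fluorescence (ex 485 nm, em 535 nm) reports parasite DNA after 72 h compound exposure of infected red cells at 0.3% parasitemia, 2.5% hematocrit; signal normalized to 0.29 uM artemisinin and vehicle wells.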

| Structure (SMILES) | activity, negative = inhibition |
| --- | --- |
| O=C(Cn1ccnc1[N+](=O)[O-])NCCO | 3.02% |
| Cc1c(C)c2c(c(C)c1OC(=O)c1cccnc1)CC[C@@](C)(CCC[C@H](C)CCC[C@H](C)CCCC(C)C)O2 | 15.2% |
| COc1ccc2cc(CCC(C)=O)ccc2c1 | -8.28% [at 12.8 µM] |
| CN(C/C=C/C#CC(C)(C)C)Cc1cccc2ccccc12 | 7.57% |
| CCN(CC)CCc1nc(-c2ccccc2)no1 | -13.2% [at 12.8 µM] |
| COc1nccnc1NS(=O)(=O)c1ccc(N)cc1 | 14.7% |
| Cn1c([N+](=O)[O-])cnc1COC(N)=O | 10.4% |
| COC(=O)c1ccc(O)cc1 | 0.616% |
| CC[N+](CC)(CC(=O)Nc1c(C)cccc1C)Cc1ccccc1 | -7.33% |
| CC1CCN(CCCC(=O)c2ccc(F)cc2)CC1 | 5.75% |
| COc1ccccc1OC(=O)Oc1ccccc1OC | 0.954% |
| CN1CCCN=C1COC(=O)C(O)(c1ccccc1)C1CCCCC1 (stereo not given) | 3.92% |
| O=C(/C=C/c1ccccc1)OCc1ccccc1 | 12.6% |
| Cc1c(Cn2ccnc2)c2ccccc2n1CCC(=O)O | 0.873% |
| NC(=O)[C@@H]1CSSCCC(=O)N[C@@H](CCCCN=C(N)N)C(=O)NCC(=O)N[C@@H](CC(=O)O)C(=O)N[C@@H](Cc2c[nH]c3ccccc23)C(=O)N2CCC[C@H]2C(=O)N1 ([Mpa][hArg]GDWPC-NH2; disulfide 1-7) | 8.26% |
| N[C@@H](Cc1ccc(O)cc1)C(=O)O | 15.1% |
| CC1CCc2cc(F)cc3c(=O)c(C(=O)O)cn1c23 (stereo not given) | 0.53% |
| C[C@@H]1O[C@@H](OC[C@H]2O[C@@H](Oc3c(-c4ccc(O)c(O)c4)oc4cc(O)cc(O)c4c3=O)[C@H](O)[C@@H](O)[C@@H]2O)[C@H](O)[C@H](O)[C@H]1O | 0.417% |

| Structure (SMILES) | activity, negative = inhibition |
| --- | --- |
| Cc1onc(-c2ccccc2)c1-c1ccc(S(N)(=O)=O)cc1 | 1.52% |
| COc1ccc(C(=O)NCc2ccc(OCCN(C)C)cc2)cc1OC | 2.57% |
| Cc1ccsc1C(=CCCN1CCC[C@@H](C(=O)O)C1)c1sccc1C | 4.28% |
| CCCCCCCC(=O)OCC(COC(=O)CCCCCCC)OC(=O)CCCCCCC | 0.158% |
| CN/C(=C\[N+](=O)[O-])NCCSCc1csc(CN(C)C)n1 | 11% [at 12.8 µM] |
| CCN1CC(CCN2CCOCC2)C(c2ccccc2)(c2ccccc2)C1=O (stereo not given) | -6.16% |
| NS(=O)(=O)c1ccc(C(=O)O)cc1 | 1.16% |
| CCOC(N)=O | 10.7% |
| Cc1c(NC(C)C)c(=O)n(-c2ccccc2)n1C | -16.2% |
| CCOc1ccc(C(=O)OCCN(CC)CC)cc1 | 24.3% |
| O=C(OOC(=O)c1ccccc1)c1ccccc1 | -7.56% |
| C=CCSCC1Nc2cc(Cl)c(S(N)(=O)=O)cc2S(=O)(=O)N1 (stereo not given) | 11.5% |
| Cc1c(NC(=O)c2cccnc2)c(=O)n(-c2ccccc2)n1C | 4.17% [at 12.8 µM] |
| CCCCCCCCCCC(CO)CCCCCCCC (stereo not given) | 2.4% |
| CCOc1cc(NC(C)=O)ccc1C(=O)OC | 13.1% |
| Cc1ncc(CO)c(CN)c1O | 3.43% |
| NS(=O)(=O)c1ccc(NC(=O)CCC(=O)O)cc1 | 25.5% |

Test system: CP250
Assay: as above
Details: P. falciparum in erythrocytes, SYBR Green DNA, 72 h; series mostly up to 28.7 µM; activity, negative = inhibition: at the top concentration
How it was run: as §1

| Structure (SMILES) | activity, negative = inhibition |
| --- | --- |
| O=C(Cn1ccnc1[N+](=O)[O-])NCCO | 0.377% |
| Cc1c(C)c2c(c(C)c1OC(=O)c1cccnc1)CC[C@@](C)(CCC[C@H](C)CCC[C@H](C)CCCC(C)C)O2 | 8.12% |
| COc1ccc2cc(CCC(C)=O)ccc2c1 | -2.21% [at 12.8 µM] |
| CN(C/C=C/C#CC(C)(C)C)Cc1cccc2ccccc12 | 4.03% |
| CCN(CC)CCc1nc(-c2ccccc2)no1 | -0.658% [at 12.8 µM] |
| COc1nccnc1NS(=O)(=O)c1ccc(N)cc1 | 4.54% |
| Cn1c([N+](=O)[O-])cnc1COC(N)=O | 8.65% |
| COC(=O)c1ccc(O)cc1 | -5.72% |
| CC[N+](CC)(CC(=O)Nc1c(C)cccc1C)Cc1ccccc1 | 0.944% |
| CC1CCN(CCCC(=O)c2ccc(F)cc2)CC1 | 0.188% |
| COc1ccccc1OC(=O)Oc1ccccc1OC | 2.77% |
| CN1CCCN=C1COC(=O)C(O)(c1ccccc1)C1CCCCC1 (stereo not given) | -0.972% |
| O=C(/C=C/c1ccccc1)OCc1ccccc1 | 3.27% |
| Cc1c(Cn2ccnc2)c2ccccc2n1CCC(=O)O | -22.6% |
| NC(=O)[C@@H]1CSSCCC(=O)N[C@@H](CCCCN=C(N)N)C(=O)NCC(=O)N[C@@H](CC(=O)O)C(=O)N[C@@H](Cc2c[nH]c3ccccc23)C(=O)N2CCC[C@H]2C(=O)N1 ([Mpa][hArg]GDWPC-NH2; disulfide 1-7) | -17% |
| N[C@@H](Cc1ccc(O)cc1)C(=O)O | -5.13% |
| CC1CCc2cc(F)cc3c(=O)c(C(=O)O)cn1c23 (stereo not given) | -0.151% |
| C[C@@H]1O[C@@H](OC[C@H]2O[C@@H](Oc3c(-c4ccc(O)c(O)c4)oc4cc(O)cc(O)c4c3=O)[C@H](O)[C@@H](O)[C@@H]2O)[C@H](O)[C@H](O)[C@H]1O | 0.692% |

| Structure (SMILES) | activity, negative = inhibition |
| --- | --- |
| Cc1onc(-c2ccccc2)c1-c1ccc(S(N)(=O)=O)cc1 | 5.4% |
| COc1ccc(C(=O)NCc2ccc(OCCN(C)C)cc2)cc1OC | 9.67% |
| Cc1ccsc1C(=CCCN1CCC[C@@H](C(=O)O)C1)c1sccc1C | -13.5% |
| CCCCCCCC(=O)OCC(COC(=O)CCCCCCC)OC(=O)CCCCCCC | 14.9% |
| CN/C(=C\[N+](=O)[O-])NCCSCc1csc(CN(C)C)n1 | 2.08% [at 12.8 µM] |
| CCN1CC(CCN2CCOCC2)C(c2ccccc2)(c2ccccc2)C1=O (stereo not given) | -1.52% |
| NS(=O)(=O)c1ccc(C(=O)O)cc1 | -2% |
| CCOC(N)=O | 2.25% |
| Cc1c(NC(C)C)c(=O)n(-c2ccccc2)n1C | 9.56% |
| CCOc1ccc(C(=O)OCCN(CC)CC)cc1 | 0.217% |
| O=C(OOC(=O)c1ccccc1)c1ccccc1 | 0.0582% |
| C=CCSCC1Nc2cc(Cl)c(S(N)(=O)=O)cc2S(=O)(=O)N1 (stereo not given) | 6.15% |
| Cc1c(NC(=O)c2cccnc2)c(=O)n(-c2ccccc2)n1C | 2.32% [at 12.8 µM] |
| CCCCCCCCCCC(CO)CCCCCCCC (stereo not given) | -4.15% |
| CCOc1cc(NC(C)=O)ccc1C(=O)OC | -0.178% |
| Cc1ncc(CO)c(CN)c1O | 5.02% |
| NS(=O)(=O)c1ccc(NC(=O)CCC(=O)O)cc1 | 13.4% |
